Only some compounds are listed: those with a hit (about 2.4% of all), similar ones and a draw of the others.
ATXN2 expr inh – ATXN2 expression inhibition. AID 1745845. 360,000 tested, 0.72% active. Potency, µM (top dose mostly 57 µM), most hits filed as inhibitors. HEK-293 ATXN2-luciferase reporter, luminescence, 24 h; further: nearly all actives have a fitted effect of over 55% in size
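ATXN2-luciferase reporter cells (luciferase flanked by upstream and downstream ATXN2 gene portions) were treated 24 h at 37 °C with compounds at up to 57 uM. SteadyGlo luminescence gave expression; GF-AFC fluorescence gave viability.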
TGFb inhibitor – blocks TGF-b signaling; Potency, µM (highest dose often 46.1 µM), usual class: inhibitors; 410,000 tested, 1.2% active; HepG2 CAGA-GFP TGF-b/SMAD3 reporter, GFP fluorescence, 18 h; TGF-beta stimulated, 500 pg/mL final; further: nearly all actives have a fitted effect of over 65% in size
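Read-out: total well GFP (ex488/em500-530) summed from mean per-cell fluorescence. Cells: HEPG2 CAGA-GFP, 1% FBS DMEM, 18 h at 37 degrees C with 500 pg/mL final TGF-beta. Unstimulated wells served as the full-inhibition control; stimulated DMSO wells = 0%.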
ATXN viability – cell viability loss in ATXN counter-screen; S2 cells (HEK-293 line with an ATXN2-luciferase reporter) viability, CellTiter-Fluor protease fluorescence, 24 h; Potency, µM (series often up to 56.7 µM), hits mostly cytotoxic; 400,000 tested, 0.49% active; further: nearly all actives have a fitted effect of over 40% in size
HepG2 tox – counter-screen for TGF-b inhibitors: cytotoxicity in HepG2 cells | HepG2 CAGA-GFP viability, ATP luminescence, 18 h | Potency, µM (highest dose often 46.1 µM), actives largely listed as cytotoxic | 410,000 tested, 0.76% active
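CellTiter-Glo luminescence gave cytotoxicity after 18 hours at 37 degrees C. The cells were HepG2 CAGA-GFP in 1% FBS DMEM, stimulated with 500 pg/mL TGF-beta after compound addition. %Activity was normalised to no-cell wells (complete cell-killing) and DMSO (no toxicity), and curves were fitted and classified.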
Anesthetic bind – binds horse apoferritin like a general anesthetic; P02791; apoferritin/1-aminoanthracene competitive binding, fluorescence; Potency, µM (titrated, usually from 77.5 µM), usual class: inhibitors; 350,000 tested, 0.074% active; AID 485281; further: nearly all actives have a fitted effect of over 20% in size
Target sequence (P02791 2-175 limits assumed): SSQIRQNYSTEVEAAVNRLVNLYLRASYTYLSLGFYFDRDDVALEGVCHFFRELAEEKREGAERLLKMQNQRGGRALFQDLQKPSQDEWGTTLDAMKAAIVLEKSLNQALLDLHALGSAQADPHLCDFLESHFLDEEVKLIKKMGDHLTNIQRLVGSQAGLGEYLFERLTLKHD
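Steps: apoferritin (10 uM) was premixed with half-saturated 1-AMA in PBS, compounds were pin-transferred, plates stood 10 min at room temperature, fluorescence was read at 380/535 nm, and curves were fitted with a Hill equation.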
Numbers stand for hits; – = inactive; ? = inconclusive; · = not tested or not shown; ! = repeats disagree; [ ] = another dose, or the depositor's remark. The call rests on the fitted dose curve; in most records, active means well fitted curve in the direction sought with a large enough effect; inconclusive means small, poorly fitted or top-dose-only effect, or another doubt; inactive means no such curve, though single readings can be large; an effect the other way counts as inactive or inconclusive.

SMILES | ATXN2 expr inh | TGFb inhibitor | ATXN viability | HepG2 tox | Anesthetic bind
CCOC(=O)C1=C(C2=CCCCC2)c2ccc(OC)cc2N(S(=O)(=O)C(F)(F)F)C1C(=O)OCC (stereo not given) | ? | 14µM | ? | – | ·
O=C1CCC[C@@H]2[C@@H](Cc3ccccc3)[C@@H](Nc3ccccc3)C[C@@H]3CCN1[C@@H]32 | · | ? | · | – | ·
Cc1ccc(CNC(=O)Cn2c(SCC(=O)Nc3ccc(F)cc3)nc3ccccc32)cc1 | ? | ? | ? | 7.1µM | –
C=CCOC(=O)C(C(C)=O)C(NC(=O)OC)c1ccc2ccccc2c1 (stereo not given) | · | · | · | · | –[15.3 µM]
CCOc1ccc(-c2cc(C(=O)Nc3ccc(C)c(NS(C)(=O)=O)c3)[nH]n2)c(C)c1 | – | – | ? | – | ·
CCOc1ccc(-c2n[nH]c3c2C(c2cccs2)N(c2ccc(Br)cc2)C3=O)cc1 (stereo not given) | · | 6.3µM | · | – | –
OC[C@H](Cc1ccccc1)Nc1nc(Oc2ccc3c(c2)CCC3)nc2c1ncn2Cc1ccc(-c2ccccc2)cc1 | – | · | · | · | ·
Cc1cc(NC(=O)c2ccccc2)sc1C | – | – | – | 8.9µM | –
O=C1/C(=C\c2cc(Cl)c(O)c(Cl)c2)SC(=S)N1Cc1ccccc1 | ? | – | – | 11µM | –
COc1ccc(S(=O)(=O)N2CCCN(CCC(=O)Nc3cccc(C(F)(F)F)c3)CC2)cc1 | – | – | – | – | –
O=C(NCCCc1nc2ccccc2n1Cc1ccc(Cl)cc1)C1CCCCC1 | ? | 10µM | ? | – | –
COC(=O)[C@@]1(Cc2ccc(OC)cc2)[C@@H]2C(=CC(=O)[C@H]2CC(=O)C(=O)N2CCCC2)CN1C(=O)c1ccccc1 | ? | ? | 28µM | – | –
COc1cccc(Nc2sc(C(=O)c3ccc(F)cc3)c(N)c2C(=O)NCc2ccc(C)cc2)c1 | · | 14µM | · | – | –
CSc1ccc(CCNC(=O)Cn2ncc3c(=O)oc4ccc(C)cc4c32)cc1 | · | – | · | – | –
CN1CCN(CCC(=O)N/N=C/c2ccccc2F)CC1 | – | – | – | – | –
C=C(c1nc2ccccc2s1)C1Cc2cccc3c2N(CCC3)C1 (stereo not given) | · | 4µM | · | 7.1µM | ·
Cc1ccc(-n2c(-c3ccccc3)nsc2=NC#N)cc1 | · | – | · | – | ·
CC[C@H](C(=O)[C@H](C)[C@H](O)[C@H](C)CCc1ccc(C)c(O)c1C(=O)O)[C@H]1O[C@](CC)([C@@H]2CC[C@@](O)(CC)[C@H](C)O2)C[C@H]1C | · | · | 11µM | · | –
Clc1ccc2nnnc(-c3ccccc3)c2c1 | 15µM | ? | ? | – | –
O=C(Nc1nnc(-c2ccc3c(c2)OCCO3)o1)c1ccc(Cc2ccccc2)cc1 | ? | ? | 25µM | – | –
CC1CCN(CCCNC(=O)c2cc3c(s2)-c2ccccc2OC3)CC1 | ? | ? | – | – | –
CCOc1cc(/C=C(\C#N)C(=O)Nc2ccc(C)cc2)ccc1OCc1cc(=O)n2nc(CC)sc2n1 | – | – | – | – | –
CN(CCOc1ccccc1)C(=O)c1ccc2c(c1)OCO2 | – | – | – | – | ·
CCN(CC)C(=O)Cn1c(=O)n(CCCCCC(=O)Nc2ccccc2)c(=O)c2sccc21 | – | ? | – | 3.2µM! | –
Cc1ccc(Cc2c(C3CCCCC3)nc3ccc(C)cn23)cc1 | 16µM | ? | 13µM | – | ·
SMILES | ATXN2 expr inh | TGFb inhibitor | ATXN viability | HepG2 tox | Anesthetic bind
O=C(NC1CCCCC1)[C@@H]1CC=C[C@@H]2CCN(Cc3ccc(Cl)c(Cl)c3)C(=O)[C@@H]21 | · | – | · | – | ·
Cc1ncc2c(c1CNC(=O)c1ccc3c(c1)OCO3)CCN(C(=O)c1ccoc1)C2 | · | · | – | · | ·
Cc1cc(F)ccc1S(=O)(=O)Nc1ccccc1C(=O)Nc1ccccc1-c1nc2ccccc2[nH]1 | ? | ? | · | 7.9µM | –
CCCCCCCn1c(=O)c(C(=O)OC)c(N)c2ccccc21 | ? | 13µM | ? | – | –
CC1CCN(C(=O)CSc2c3c(nc4ccc(Cl)cc24)CCCC3)CC1 | · | 16µM | · | – | ?
Cc1ccc(S[C@@H](CCN2CC[C@H](O)CCC2=O)c2ccccc2)cc1 | – | ? | – | – | –
O=C1N/C(=N/N=C/c2ccccc2O)SC1Cc1ccc(F)cc1 (stereo not given) | 8.9µM | ? | ? | – | –
O=C(C=Cc1cccc(S(=O)(=O)Nc2ccccc2)c1)NO | – | · | · | · | ·
CCCNC(=O)c1ccc2c(c1)N=C(CCC)c1ccccc1S2 | – | 8.91µM | ? | – | ?
COC(=O)c1c(OCc2ccccn2)cc(=O)n2c1CCN(Cc1ccc3c(c1)CCCN3C)CC2 | · | · | – | · | ·
